Most compounds without a hit are left out; they make up all but 2.2% or so of the library.
aSyn UTR inh: 5' untranslated region of α-synuclein, MLPCN primary screen | alpha-synuclein 5'UTR reporter, inhibitor activity | inhibition, % (tested at 7.5 µM) | 0.82% of 300,000 active | AID 1813; in the data active = inhibition above about 60%; inconclusive = no clear call, values can overlap the other calls;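 note: H4 neuroglioblastoma cells stably carrying SNCA 5'UTR luciferase fusion; 0% = DMSO wells and 100% = positive control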
IEC-6 tox: counter-screen for KLF5 inhibitors: cytotoxicity in IEC-6 cells; IEC-6 cytotoxicity, luminescence viability; inhibition, % at 5 µM; 0.78% of 290,000 active; AID 1825; in the data active = inhibition above about 22%;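 note: 0% = plate median of test compound wells and 100% = cytotoxic reference compound wells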
KLF5 inhibitor: suppresses KLF5 promoter-driven expression; DLD-1 KLF5 promoter-luciferase reporter, luminescence; inhibition, % at 5 µM; 0.23% of 290,000 active; AID 1700;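 active = inhibition above a per-plate limit of that plate's mean compound inhibition plus 3 SD, cut at about 60% in these data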;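 note: 0% = DMSO wells and 100% = LY294002 at 200 µM; higher means less KLF5 promoter-driven luciferase light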
Ba/F3 V617F tox: loss of viability in JAK2V617F-driven Ba/F3 cells; inhibition, % at 5.6 µM; 1.1% of 220,000 active; Ba/F3 EpoR-JAK2V617F viability, ATP luminescence; AID 1446;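 active = inhibition above the campaign mean plus 3 SD over all tested compounds, cut at about 24% in these data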;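 note: cytokine-independent growth of Ba/F3 cells driven by EpoR plus mutant JAK2; 0% = DMSO-treated cells and 100% = JAK inhibitor I control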
APP transl inh: APP translation inhibition. AID 1285. 0.82% of 190,000 active. SH-SY5Y APP 5'UTR-luciferase reporter, luminescence. inhibition, % at 2 µM;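 active = inhibition above a set limit, derived from the sample mean plus 3 SD, cut at about 45% in these data; inconclusive = one replicate passes the limit while the other fails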
BaF3 tox: parental Ba/F3 viability inhibition as JAK2V617F counter-screen; inhibition, % at 5.6 µM; CellTiter-Glo ATP luminescence; 1.1% of 220,000 active; AID 1486;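 active = inhibition above a per-campaign cutoff, the mean inhibition of all tested compounds plus 3 SD, cut at about 27% in these data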;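 note: 0% = DMSO wells and 100% = JAK Inhibitor I control wells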
* hit, by the source's call; ? = inconclusive; / = no result shown.

SMILES | aSyn UTR inh | IEC-6 tox | KLF5 inhibitor | Ba/F3 V617F tox | APP transl inh | BaF3 tox
O=C(CCc1ccncc1)NC1CCCc2c1cnn2-c1cc(F)cc(F)c1 (configuration not stated) | 78.7* | 1.6 | 6.7 | / | / | /
CCCc1nnc(NC(=O)CCC(=O)NCCc2ccc(Cl)cc2)s1 | -12.9 | 1.9 | 2.4 | / | / | /
COc1cccc(NC(=O)CN2CCN(C(=O)c3ccco3)CC2)c1 | -7.8 | 1.8 | -13.0 | / | / | /
CCOc1ccc(CCNC(=O)C2CC(C)=CCC2C(=O)O)cc1OCC (configuration not stated) | -5.8 | 1.1 | 14.0 | / | / | /
COc1cc(OC)cc(C(=O)NNC(=S)NC(=O)c2cccnc2)c1 | -30.6 | 4.2 | -7.0 | / | / | /
CCC(=O)N1CCN(c2ccccc2NC(=O)COc2ccc(C(C)C)cc2)CC1 | -5.7 | 5.7 | -42.6 | / | / | /
Cn1cc(/C=C/c2cc[n+](C)cc2)c2cc(Cl)ccc21 | 63.8* | 2.8 | 18.8 | / | / | /
CC(NC(=O)COC(=O)c1ccc2c(c1)S(=O)(=O)N=C1CCCCCN12)C12CC3CC(CC(C3)C1)C2 (configuration not stated) | 67.8* | -3.4 | -31.9 | -2.0 | 28.1 | 3.4
O=c1[nH]c(CN2CCN(c3ccc(F)cc3)CC2)nc2ccccc12 | -5.0 | -2.0 | -5.9 | 1.2 | -0.2 | 1.4
CC(=O)NCC1CCCN(C(=O)c2ccc(OC3CCN(Cc4ccccn4)CC3)cc2)C1 (configuration not stated) | 1.3 | -5.1 | -14.8 | / | / | /
Cc1cc[n+](C(C)C(=O)c2ccc(-c3ccccc3)cc2)cc1 (configuration not stated) | 22.6 | -5.3 | -21.3 | 81.0* | -0.2 | 66.5*
CCc1nc(SCC#N)c(C#N)cc1C | 68.5* | 2.3 | -18.2 | -0.5 | 0.9 | 4.0
CN(C)CC(C(=O)c1ccccc1)c1ccccc1 (configuration not stated) | -170.8 | 4.4 | -5.8 | -1.1 | 93.9* | -0.6
CC[n+]1ccc(C)c2cc(S(=O)C(F)(F)F)ccc21 (configuration not stated) | 10.6 | -1.6 | -15.1 | 15.5 | -0.6 | 27.2*
COc1ccc(-c2nc(N)ncc2Oc2ccccc2Br)c(O)c1 | 42.0 | 0.3 | -22.0 | -2.1 | -3.1 | 2.4
COc1ccc(OC)c(NC(=O)c2cnc3ccccn3c2=O)c1 | / | 7.3 | -24.2 | 1.9 | -2.2 | 8.7
COc1cc(CNc2nnnn2C)ccc1OCc1c(F)cccc1Cl | 2.0 | -8.2 | -43.1 | -2.2 | -11.4 | 5.9
Cc1ccc(C)c(N2CCN(CCCNC(=O)Cn3c(=O)c4cccn4c4cccnc43)CC2)c1 | 10.8 | 1.6 | -3.5 | / | / | /
CCC(=O)N1c2ccc(S(=O)(=O)NCCc3ccc(OC)c(OC)c3)cc2CC1C (configuration not stated) | -35.0 | -2.2 | 1.9 | / | / | /
COc1ccc2nc(SCC(=O)NC3CCCCC3)[nH]c2c1 | 6.8 | 2.8 | -22.6 | / | / | /
CC(=O)NC1=NN(C(C)=O)C(C)(c2ccco2)S1 (configuration not stated) | 16.7 | -1.8 | 12.5 | -0.5 | 3.0 | 7.8
COC(=O)c1cccc(NC(=O)/C=C/c2cccc([N+](=O)[O-])c2)c1 | -35.0 | 1.0 | -38.9 | -6.2 | -20.4 | -1.7
COc1ccc(/C=C2\SC(=O)N(CCC(=O)Nc3ccccc3)C2=O)cc1OC | 82.0* | 4.2 | 12.0 | -4.1 | 1.9 | 1.6
Cc1ccc(-c2c[n+](CC(=O)c3cccs3)c3n2CCC3)cc1 | 3.7 | 4.8 | 1.2 | 33.2* | / | 61.7*
O=C(COc1ccc(Br)cc1)N1CCN(S(=O)(=O)/C=C/c2ccccc2)CC1 | 36.8 | -3.1 | -28.6 | 2.1 | 68.7* | 8.8
SMILES | aSyn UTR inh | IEC-6 tox | KLF5 inhibitor | Ba/F3 V617F tox | APP transl inh | BaF3 tox
CCc1ccc2nc(NC(=O)Cn3cnc4ccccc4c3=O)sc2c1 | -58.5 | 2.0 | -24.2 | 33.1* | -15.3 | 39.3*
COc1ccc2cc(C(C)C(=O)N3CCC(C(N)=O)CC3)ccc2c1 (configuration not stated) | 14.5 | 1.3 | -5.2 | / | / | /
CCN1C(=O)CS/C1=N\S(=O)(=O)c1ccc(Cl)cc1 | 2.0 | -5.4 | -1.9 | 4.8 | -33.9 | 5.8
COc1ccc2c(c1)sc(=N)n2C | -5.8 | -1.4 | -22.7 | 58.2* | 5.9 | 68.9*
O=c1[nH]cnc2c1sc1nc3c(c(-c4ccc(Cl)cc4)c12)CCC3 | 34.7 | 4.0 | -17.9 | -1.1 | 51.2* | 1.7
O=C(OCc1nc(-c2ccccc2)oc1COC(=O)c1ccco1)c1ccco1 | -10.6 | 3.5 | -37.6 | 1.7 | -10.8 | 54.1*
COc1c(Cl)cc(Cl)cc1/C=N/n1cnnc1 | 16.5 | -4.8 | -13.5 | -4.5 | 54.9* | -2.1
CCOC(=O)c1c(C)n(-c2ccc(C)cc2)c2ccc(OCC(O)CNCC3CCCO3)cc12 (configuration not stated) | 75.5* | 2.6 | 1.4 | -0.5 | 6.7 | -0.1
CC(=O)N1CCc2c(sc3c2c(=O)n(-c2ccccc2)c(=O)n3CC(=O)NCC2CCCO2)C1 (configuration not stated) | 4.9 | -6.1 | -33.7 | / | / | /
CCC(=O)Nc1ccc(NC(=S)Nc2ccccc2)cc1 | -10.3 | -2.4 | -17.7 | -2.4 | -10.8 | 57.7*
N#Cc1c(-c2ccc(Cl)cc2)c2c([nH]c1=O)-c1ccccc1OC2 | 16.5 | -1.8 | 4.8 | 11.9 | / | 51.1*
CSCC(=O)NC1CCCc2c1cnn2-c1cc(F)cc(F)c1 (configuration not stated) | -7.9 | 0.7 | -11.8 | / | / | /
O=C(Nc1cccc(F)c1)c1ccc(S(=O)(=O)N2CCCCC2)cc1 | -2.2 | -1.6 | -10.4 | / | / | /
O=[N+]([O-])c1cccc(-c2ccc(CN3CCCCC3)o2)c1 | 7.4 | 1.4 | -26.7 | / | / | /
O=c1[nH]c(/C=C/c2ccc(Br)cc2)nc2ccccc12 | -168.8 | 0.9 | -27.9 | / | / | /
COc1ccc(-c2cc(C(=O)NN)[nH]n2)cc1OC | 8.5 | 0.9 | -37.2 | -2.1 | 72.7* | -2.0
COc1cc(OC)cc(-c2cc3nc(C)c(CCC(=O)NCc4ccccc4)c(C)n3n2)c1 | 75.0* | -0.6 | 27.1 | 3.6 | / | 1.1
CCCCCCCCCCCCCCCC[n+]1cccc(C(=O)N(CC)CC)c1 | 26.0 | 2.0 | -3.7 | 59.1* | 12.5 | 62.1*
C#CCSc1nnc(-c2c[nH]c3ccccc23)n1C | -34.4 | -0.9 | -24.9 | 30.1* | -53.8 | 48.5*
COc1ccc(-c2cc(C(=O)NN)[nH]n2)cc1 | -58.5 | -1.2 | -48.3 | -3.2 | 84.2* | -1.4
Cn1c(=O)oc2cc(S(=O)(=O)N3CCCC(C(=O)Nc4ccccn4)C3)ccc21 (configuration not stated) | 4.1 | -0.1 | 5.1 | -1.7 | -3.3 | 10.2
CC1CCN(CCNC(=O)c2ccc3c(=O)n(Cc4ccc(Cl)cc4)c(=S)[nH]c3c2)CC1 | 98.1* | -3.4 | -6.1 | / | / | /
Cc1nn2c(NCCN3CCOCC3)c3c(nc2c1-c1ccccc1)CCCC3 | 1.7 | 0.6 | 2.7 | 0.1 | / | 2.5
Cc1noc(C)c1COc1ccc(CC(=O)NCCc2ccccn2)cc1 | 3.8 | 0.4 | -25.1 | / | / | /
Cc1ccc(OCC(=O)Nc2ccc3c(c2)C(=O)NC3=O)c(C)c1 | -1.2 | 4.9 | -42.0 | / | / | /
CN1CCN(c2ccccc2NC(=O)c2ccc(-c3ccccc3[N+](=O)[O-])o2)CC1 | -17.2 | 9.6 | -17.4 | / | / | /
COc1ccccc1Nc1nc(NCC(C)C)nc(N)c1[N+](=O)[O-] | 77.3* | 3.3 | -20.8 | -3.0 | / | -2.8

Bioassay records deposited in PubChem BioAssay by several laboratories.
